High-throughput results deposited in PubChem by National Center for Advancing Translational Sciences (NCATS).
TCR act: activators of T cell receptors; primary human leukocytes, anti-CD3, IL-2 HTRF, 48 h; Potency, µM (series often up to 9.22 µM), inactives show at the highest dose activation of IL-2 secretion, usual class: activators; 330,000 tested, under 10 active; AID 504894; also: % of control where 0% means no effect
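48 hr co-incubation of compounds, a-CD3 beads and primary human leukocytes; IL-2 quantified homogeneously by HTRF with anti-IL-2 K and d2 conjugates.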
p53 reactivator: restores transcriptional activity of mutant p53; H1299 p53-A138V BP100-luciferase reporter, luminescence, 24 h; Potency, µM (top dose mostly 92.2 µM), for the others: at the top dose activity change, positive = activation, actives largely listed as activators; 0.063% of 320,000 active; AID 504706; also: potency is read from the fitted curve at half-maximal effect; % of control where 0% means no effect; nearly all actives have a fitted effect of over 45% in size
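p53-null H1299 cells stably carrying temperature-sensitive p53-A138V and a BP100-luciferase reporter were pinned with compounds (4-point, 1:5 series) and held 24 hrs at 37 deg C. Luminescence was read 10 min after detection reagent.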
TSHR antagonist: blocks TSH signaling through the human TSH receptor | AID 504810 | 0.2% of 330,000 active | P16473 | TSHR-expressing cells, TSH-stimulated cAMP HTRF, 2 h; active compounds read low | activity change, negative = inhibition, % at 11.5 µM;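 active = activity change below a set negative limit, meaning inhibition stronger than a set level, cut at about -70% in these data; inconclusive = activity change between two set negative limits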; also: % is scaled to controls: 0 for no effect and ±100 for the full control effect
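Cell-based HTRF cAMP assay; TSHR cells + compound, TSH EC80 (4nM final), 2 h, 37 deg C. Lysis with anti-cAMP cryptate and cAMP-d2, 30 min RT, read 665/620 nm.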
N370S GC: inhibitors or activators of N370S glucocerebrosidase for Gaucher disease; P04062; 0.092% of 330,000 active; Potency, µM (top dose mostly 59.4 µM), inactives show top-dose activity change, negative = inhibition, hits mostly inhibitors; N370S GC spleen homogenate, 4MU-glucoside fluorescence; AID 2101;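 also: potency is read from the fitted curve at half-maximal effect; 0% = full enzyme activity and -100% = no enzyme basal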
GLS inh: glutaminase GLS (human) inhibition. GLS enzymatic activity, qHTS titration. O94925. Potency, µM (highest dose often 45.5 µM), without a hit: at the top dose activity change, negative = inhibition, usual class: inhibitors. 0.21% of 410,000 active; also: potency is read from the fitted curve at half-maximal effect; % is scaled to controls: 0 for no effect and ±100 for the full control effect
Target sequence (O94925 whole entry, looked up): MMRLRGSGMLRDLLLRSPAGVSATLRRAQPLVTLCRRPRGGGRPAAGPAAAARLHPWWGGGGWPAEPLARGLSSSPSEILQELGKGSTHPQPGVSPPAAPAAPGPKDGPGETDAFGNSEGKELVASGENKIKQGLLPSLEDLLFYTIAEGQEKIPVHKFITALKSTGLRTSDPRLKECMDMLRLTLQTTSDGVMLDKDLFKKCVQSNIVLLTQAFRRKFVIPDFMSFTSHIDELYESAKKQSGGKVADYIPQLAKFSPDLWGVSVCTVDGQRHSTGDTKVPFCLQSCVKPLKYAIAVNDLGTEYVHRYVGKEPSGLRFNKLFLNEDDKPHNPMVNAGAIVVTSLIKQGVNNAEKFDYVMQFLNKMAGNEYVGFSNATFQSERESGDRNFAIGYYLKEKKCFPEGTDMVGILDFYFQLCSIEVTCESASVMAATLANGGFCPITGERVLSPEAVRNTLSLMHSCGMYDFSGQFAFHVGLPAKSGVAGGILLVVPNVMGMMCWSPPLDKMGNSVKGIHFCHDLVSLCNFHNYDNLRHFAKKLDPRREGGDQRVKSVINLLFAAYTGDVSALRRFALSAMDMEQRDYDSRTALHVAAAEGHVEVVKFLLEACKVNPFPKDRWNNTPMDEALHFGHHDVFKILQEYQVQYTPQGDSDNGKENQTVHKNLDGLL
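Two-point fluorescence kinetic (t0, 30 min RT) for hKGA; glutamate detected via glutamate oxidase–HRP–Amplex Red. Substrate: 1 mM L-glutamine solution; buffer 45 mM KH2PO4, pH 8.2.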
BRCA1 expr act: BRCA1 expression activation; AID 624202; MCF7-BRCA1-FFLuc reporter, luminescence, 48 h; response scale: scaled: vehicle 0%, 10 µM genistein 100%; Potency, µM (series often up to 46.1 µM), without a hit: at the top dose activation, usual class: activators; 1.1% of 380,000 active; also: potency is read from the fitted curve at half-maximal effect; nearly all actives have a fitted effect of over 80% in size
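Luminescence from a BRCA1-driven firefly luciferase in MCF7 cells was the read-out, taken 15 min after substrate addition following 48 h compound exposure at 37 °C. Data were normalized to a 10 microM genistein control and DMSO vehicle.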
* hit, by the source's call; [ ] = remark or other dose. This is a sample that favours compounds with a hit; in the whole collection about 1.4% have one here. Unless noted, calls follow the shape of the dose curve; as a rule, active = well fitted curve in the direction sought with a large enough effect; inconclusive = small, poorly fitted or top-dose-only effect, or another doubt; inactive = no such curve, though single readings can be large; an effect the other way counts as inactive or inconclusive.

O=C(NC(=O)c1ccc(Cl)cc1)OC1CCCCC1 was read as TCR act -2%[46.1 µM], p53 reactivator 26%, TSHR antagonist 4, N370S GC -19%, GLS inh 5% and BRCA1 expr act 13µM*.
For COc1ccc2sc(NC(C)=O)nc2c1 the results were TCR act -2%, p53 reactivator inconclusive, TSHR antagonist 6, N370S GC -3%, GLS inh 14% and BRCA1 expr act inconclusive.
`COc1cc(C2Nc3cccc4cccc(c34)N2)ccc1O` gave p53 reactivator -6%, TSHR antagonist -3, N370S GC 1%, GLS inh 11µM* and BRCA1 expr act -30%.
`O=C(NCC(=O)N1CCN(c2ncccn2)CC1)c1ccccc1F` gave TCR act 2%, p53 reactivator 22%, GLS inh 3% and BRCA1 expr act 7.9µM*.
Screening O=C(Nc1ccc2nc3n(c(=O)c2c1)CCCC3)c1ccccc1F returned TCR act 12%, p53 reactivator 9%, TSHR antagonist 5, N370S GC -2%, GLS inh 2% and BRCA1 expr act inconclusive.
For Cc1ccc(OCCCC(=O)Nc2nc3ccccc3[nH]2)cc1 the results were TCR act -3%, p53 reactivator -2%, TSHR antagonist 1, N370S GC 0%, GLS inh 0% and BRCA1 expr act -22%.
C=CCNc1nc(NC2CCN(C)CC2)c2cc(OC)c(OC)cc2n1 was read as BRCA1 expr act -3%.
`O=C(Nc1ccc(N2CCCCC2)cc1)c1ccc(F)cc1` gave TCR act 0%, p53 reactivator 28%, TSHR antagonist -4, N370S GC -2%, GLS inh 4% and BRCA1 expr act inconclusive.
`COc1ccc2c(c1)CC/C(=C/c1ccccn1)C2=O` gave TCR act 10%, p53 reactivator inconclusive, TSHR antagonist -3, N370S GC 9%, GLS inh -5% and BRCA1 expr act 13µM*.
For CC(C)(C)n1ncc2c(=O)n(CC(=O)c3ccccc3)cnc21 the results were TCR act 7%[46.1 µM], p53 reactivator inconclusive, TSHR antagonist 18, N370S GC 11%, GLS inh -9% and BRCA1 expr act 13µM*.
`O=C(N/N=C/C(Cl)=C/c1ccccc1)c1ccccc1F` gave TCR act 3%, p53 reactivator inconclusive, TSHR antagonist -2, N370S GC -7%, GLS inh 7% and BRCA1 expr act 10µM*.
COc1cccc(NC(=S)N2CCCN(Cc3ccc(F)cc3)C2)c1 was read as TCR act -4%, p53 reactivator 0%, TSHR antagonist -104*, N370S GC -7%, GLS inh 15% and BRCA1 expr act -1%.
Cc1ccc(CNc2ncnc3onc(-c4ccc(F)cc4)c23)cc1 was read as GLS inh 3%.
For CCOC(=O)N/N=C\c1ccc(OC/C=C/c2ccccc2)cc1 the results were TCR act -3%, p53 reactivator inconclusive, TSHR antagonist 3, N370S GC -8%, GLS inh 22% and BRCA1 expr act 8.9µM*.
Screening COc1ccc(OC)c2c1C(=O)c1ccccc1C2=O returned TCR act 3%, p53 reactivator -19%, TSHR antagonist 0, N370S GC 5%, GLS inh -13% and BRCA1 expr act 4%.
Cc1cccc(CSc2cn(CC(=O)N3CCCCCC3)c3ccccc23)c1 was read as GLS inh -4%.
COC(=O)Cc1ccc(NC(=O)c2ccc(Br)o2)cc1 was read as TCR act -2%, p53 reactivator inconclusive, TSHR antagonist 10, N370S GC 22%, GLS inh -1% and BRCA1 expr act 13µM*.
CCOC(=O)c1cc2c(nc1N)CCCC2 was read as TCR act 6%, p53 reactivator 6%, TSHR antagonist 7, N370S GC 26%, GLS inh 9% and BRCA1 expr act 1%.
COc1ccc(NC(=O)c2nc(S(=O)(=O)Cc3cccc(C)c3)ncc2Cl)c(OC)c1 was read as TCR act -7%, p53 reactivator -32%, TSHR antagonist -80*, N370S GC 0%, GLS inh -1% and BRCA1 expr act -3%.
